Data taken from PubChem BioAssay (NCI).
The panel holds about 83,000 compounds, 20% with a hit somewhere; the sample as a whole holds those more often.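 Testing used 96-well plates and a 48-hour single-concentration exposure. Example: -40 means 40% of the starting cells died.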 A number with no mark means an inactive call. The source made the active and inactive calls. How the source made its calls: active means growth percent below 10; inactive means the rest.

Experiments:
Experiment in all cases: NCI-60 one-dose screen, 48 h (100 = growth as untreated, 0 = no growth, -100 = all killed)
Conditions in all cases: 10 µM unless noted
T-47D breast = system: T-47D breast
BT-549 breast = system: BT-549 breast
MDA-MB-435 melanoma = system: MDA-MB-435 melanoma
SW-620 colon = system: SW-620 colon
MCF7 breast = system: MCF7 breast
HCT-116 colon = system: HCT-116 colon
HCC-2998 colon = system: HCC-2998 colon
KM12 colon = system: KM12 colon

SMILES | growth (T-47D breast) | growth (BT-549 breast) | growth (MDA-MB-435 melanoma) | growth (SW-620 colon) | growth (MCF7 breast) | growth (HCT-116 colon) | growth (HCC-2998 colon) | growth (KM12 colon)
O=C(COc1ccc(/C=C2\Cc3ccccc3C2=O)cc1)c1ccc(Cl)cc1 | 102% | 113% | 95.4% | 107% | 97.1% | 77.7% | 82.2% | 107%
CCOC(=O)C(Br)=P(c1ccccc1)(c1ccccc1)c1ccccc1 | 97.7% | 117% | 98.6% | 105% | 111% | 110% | 109% | 112%
COP(=O)(OC)C(c1ccc(O)cc1)(c1ccc(O)cc1)c1ccc(O)cc1 | 104% | 133% | 118% | 97.3% | 109% | 82.7% | 127% | 113%
CC(=O)/C(=C/c1ccc(Cl)cc1)C(=O)c1ccccc1 | 83% | 97.4% | 61.4% | 61.3% | 53.1% | 66% | 99.2% | –
COc1ccc(Cl)cc1Nc1nc(C(F)(F)F)ccc1C(=O)N/N=C/c1c(Cl)cccc1Cl | 42.2% | 48.6% | 62.7% | 36.9% | 185% | 51.4% | 63.5% | 52.7%
COc1cc(-c2nc3sc4c(c3c(=O)[nH]2)CCCCCC4)cc(OC)c1OC | 32.8% | 53.1% | -18% (active) | 30.3% | 15% | 20.3% | -1.77% (active) | 28.6%
COc1ccc(C(=O)COc2cccc(/C=C3\CSc4ccc(Cl)cc4C3=O)c2)cc1 | 70.4% | 42.5% | 93.2% | -65.9% (active) | -11.8% (active) | 53.9% | 95.2% | –
Cc1ccc(NC(=O)c2sc3nc4c(cc3c2N)C(=O)CCC4)cc1 | 94.7% | 86.4% | 14.6% | 67% | 67.7% | 91.7% | 80.2% | 56.7%
COc1cccc(CCN2C(=O)CCC3=C2CCC3=O)c1 | 102% | 101% | 107% | 119% | 103% | 97.7% | 104% | –
CC(=O)Nc1ccc(C(=O)COc2ccc(/C=C3\CCc4ccccc4C3=O)cc2)cc1 | 91% | 97.1% | 122% | 113% | 122% | 106% | 118% | –
c1ccc(-c2n(Cc3ccc4ccccc4c3)cc[n+]2Cc2ccc3ccccc3c2)cc1 | -0.722% (active) | -77.5% (active) | -73.2% (active) | -50.7% (active) | -65.8% (active) | -91.6% (active) | -59.9% (active) | -81.5% (active)
Cc1cnc2nc(-c3ccc(N(C)C)cc3)cn2c1 | 89.8% | 112% | 96.3% | 116% | 92.1% | 97.2% | 111% | 104%
Cc1ccc(-c2c3c(N)nc(-c4ccncc4)nc3nc3c2c(C)nn3-c2ccccc2)cc1 | 35.6% | 59.4% | 31.4% | 39.5% | 1.86% (active) | 12.7% | 99.8% | 74.7%
COc1ccc(OC)c2c1CCC1(C2)NC(=O)NC1=O (stereo not given) | 109% | 114% | 95.9% | 103% | 92.4% | 107% | 106% | –
CN(C)c1ccc(-c2nc3ncc(Br)cc3o2)cc1 | 75.7% | 78.3% | 115% | 99.3% | 97.6% | 86.8% | 85% | 113%
C/C(=C\CCc1ccoc1)CC/C=C(\C)CCCN1CCOCC1 | 27.4% | 58.9% | 71.8% | 57.8% | 28.1% | 39.2% | 62.3% | 56.9%

SMILES | growth (T-47D breast) | growth (BT-549 breast) | growth (MDA-MB-435 melanoma) | growth (SW-620 colon) | growth (MCF7 breast) | growth (HCT-116 colon) | growth (HCC-2998 colon) | growth (KM12 colon)
O=C(O)C1C(c2ccccc2)c2ccccc2C(O)C1CO (stereo not given) | 115% | 103% | 116% | 106% | 97% | 101% | 106% | 117%
CCOc1nc(-c2ccco2)n2nc(-c3ccco3)cc2n1 | 84% | 119% | 114% | 107% | 39.8% | 108% | 123% | 91.7%
N#Cc1c(-c2ccccc2)cc(-c2ccccc2)n(CCCC(=O)O)c1=O | 89.1% | 83.6% | 104% | 105% | 60% | 93% | 103% | 103%
O=C1CNc2cc(Cl)ccc2N1 | 99.5% | 97.7% | 114% | 105% | 102% | 104% | 104% | 103%
CCOC(=O)c1sc(NC(=O)COc2ccc(/C=C3\CCc4cc(OC)ccc4C3=O)cc2)nc1C | 86.6% | 51.8% | 87.1% | 99.5% | 112% | 105% | 104% | –
c1ccc(N2c3nc4ccccc4cc3Sc3cc4ccccc4nc32)nc1 | 82.6% | 93.2% | 115% | 90.8% | 74% | 98.5% | 113% | –
O=[N+]([O-])c1ccc(N=Nc2c(Cl)cc(O)cc2Cl)cc1 | 4.24% (active) | -33.6% (active) | -24.4% (active) | -10% (active) | 1.11% (active) | -57.2% (active) | 5.82% (active) | -39.8% (active)
COc1cccc(N2CCN(CC(=O)N3CCN(c4nnc(-c5ccc(Cl)cc5)c(-c5ccc(Cl)cc5)n4)CC3)CC2)c1 | 27.2% | 88.4% | 70.9% | 72.3% | 41.2% | 40.1% | 80.6% | 56.5%
CN1CCC[C@@H]1CCO[C@](C)(c1ccccc1)c1ccc(Cl)cc1 | 56.1% | 69.1% | 49.8% | 80% | 63.3% | 47.9% | 61.8% | 88%
NS(=O)(=O)c1cc2c(cc1Cl)NC=NS2(=O)=O | 97.7% | 95.9% | 102% | 111% | 96.9% | 98% | 93.4% | 106%
OCCN1CCN(CCCN2c3ccccc3Sc3ccc(C(F)(F)F)cc32)CC1 | 54.5% | 53% | -46.1% (active) | -31.2% (active) | 18.3% | 2.28% (active) | -83.2% (active) | 9.9% (active)
COc1ccc(C2=NN(C(N)=S)C(c3ccc4c(c3)OCO4)C2)cc1 (stereo not given) | 36.7% | -2.03% (active) | 3.04% (active) | 1.46% (active) | 10.5% | 1.71% (active) | -24.7% (active) | 2.57% (active)
COc1cc(/C=C2\SC(N3CCCCC3)=NC2=O)ccc1OCCCCCCOc1ccc(/C=C2\SC(N3CCCCC3)=NC2=O)cc1OC | 21.9% | -36.6% (active) | -48% (active) | -24.7% (active) | 16.6% | -64.3% (active) | -76.5% (active) | -72.1% (active)
NC(=NCCCCCCN=C(N)/N=C(\N)Nc1ccc(Cl)cc1)/N=C(\N)Nc1ccc(Cl)cc1 | 19.3% | 10.6% | 18.3% | 23.4% | 7.79% (active) | 13.5% | 15.3% | -12% (active)
CCC(C)C1NC(=O)C(CCNCS(=O)(=O)O)NC(=O)C(NC(=O)C(CCNCS(=O)(=O)O)NC(=O)C(NC(=O)C(CCNCS(=O)(=O)O)NC(=O)CCCCC(C)C)C(C)O)CCNC(=O)C(C(C)O)NC(=O)C(CCNCS(=O)(=O)O)NC(=O)C(CCNCS(=O)(=O)O)NC(=O)C(C(C)CC)NC1=O (stereo not given) | 49.2% | 66.3% | -56.2% (active) | 34.8% | 18.7% | 31.7% | 65.1% | –
